# Screening data from PubChem.
# HP1b binding inh – HP1-beta chromodomain-methylated histone interaction inhibition; Potency, µM (top dose mostly 114 µM), inactives show at the top dose activity change, negative = inhibition, hits mostly inhibitors; P83916; AID 540317; hit rate 0.56% among 390,000; AlphaScreen HP1-beta / biotin-H3K9me3 peptide binding; also: nearly all actives have a fitted effect of over 70% in size
#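 HP1-beta protein (50 nM final) preincubated 30 min at room temperature with biotinylated H3(1-18)K9me3 peptide (50 nM) in PBS pH 7.4, 0.01% Tween-20, then compound added for 30 min. AlphaScreen streptavidin donor/nickel chelate acceptor beads (10 ug/mL final), 30 min dark, luminescence read.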
# PLK1 PBD block – PLK1 (human) polo-box domain binding inhibition. hit rate 2.8% among 360,000. P53350. Plk1 PBD binding of FITC phosphopeptide, fluorescence polarization. Potency, µM, without a hit: max response, negative = inhibition, hits mostly inhibitors; also: series mostly up to about 57 µM; % is scaled to controls: 0 for no effect and ±100 for the full control effect; nearly all actives have a fitted effect of over 65% in size
# Target sequence (P53350 whole entry, looked up, the tested form may be a part): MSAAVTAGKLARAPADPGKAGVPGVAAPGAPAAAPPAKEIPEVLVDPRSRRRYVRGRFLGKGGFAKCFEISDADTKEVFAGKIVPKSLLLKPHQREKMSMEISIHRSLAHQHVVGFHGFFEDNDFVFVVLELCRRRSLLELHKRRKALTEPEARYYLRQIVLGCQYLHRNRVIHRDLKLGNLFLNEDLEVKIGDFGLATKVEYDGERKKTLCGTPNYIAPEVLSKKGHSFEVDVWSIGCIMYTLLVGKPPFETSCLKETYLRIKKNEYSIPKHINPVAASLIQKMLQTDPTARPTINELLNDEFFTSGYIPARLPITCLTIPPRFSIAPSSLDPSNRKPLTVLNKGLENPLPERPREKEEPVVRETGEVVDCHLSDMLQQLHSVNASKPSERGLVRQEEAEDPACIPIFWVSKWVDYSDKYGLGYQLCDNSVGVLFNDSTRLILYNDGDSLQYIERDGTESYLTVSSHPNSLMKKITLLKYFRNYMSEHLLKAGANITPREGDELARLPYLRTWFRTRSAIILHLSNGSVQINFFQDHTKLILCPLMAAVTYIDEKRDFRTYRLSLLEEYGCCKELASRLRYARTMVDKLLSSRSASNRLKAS
# L3MBTL1 block – inhibitors of human L3MBTL1; Q9Y468; AlphaScreen L3MBTL1–H3K9me1 peptide binding; Potency, µM (doses to about 57.1 µM), for inactives: at the highest dose activity, negative = inhibition, hits mostly inhibitors; hit rate 0.66% among 230,000; AID 485360; also: % is scaled to controls: 0 for no effect and ±100 for the full control effect; nearly all actives have a fitted effect of over 60% in size
#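 L3MBTL1 50 nM + b-AHA-H3(1-15)K9me1 75 nM, 30 min RT; compound added, 30 min RT; streptavidin donor/Ni-chelate acceptor beads 10 ug/mL each final, 30 min RT dark; AlphaScreen read.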
# VDR inhibitor – inhibitors of human vitamin D receptor | hit rate 0.93% among 400,000 | AID 504847 | VDR-SRC2-3 peptide fluorescence polarization, 2 h | Potency, µM, for the others: max response, negative = inhibition, actives largely listed as inhibitors; also: % is scaled to controls: 0 for no effect and ±100 for the full control effect
#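 FP read-out; VDR + SRC2-3 coactivator peptide; 23 nl compound by pintool; 2 h RT incubation; reagents held at 4 deg C, protected from light.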
# JMJD2A Tudor inh – JMJD2A Tudor domain (human) inhibition. O75164. AlphaScreen JMJD2A-Tudor / H3K4me3 peptide binding. Potency, µM (titrated, usually from 114 µM), without a hit: top-dose activity change, negative = inhibition, actives largely listed as inhibitors. hit rate 4.4% among 390,000; also: % is scaled to controls: 0 for no effect and ±100 for the full control effect; nearly all actives have a fitted effect of over 50% in size
# BAZ2B inh – inhibitors of human BAZ2B bromodomain; Potency, µM (highest dose often 114 µM), for inactives: at the top dose activity change, negative = inhibition, most hits filed as inhibitors; hit rate 4.4% among 360,000; Q9UIF8; AlphaScreen BAZ2B-H3K14Ac peptide displacement; also: % is scaled to controls: 0 for no effect and ±100 for the full control effect; nearly all actives have a fitted effect of over 60% in size
#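 Compounds, titrated to a top concentration of 110 uM, were incubated 30 min at room temperature with preformed BAZ2B/acetyl-K14 H3 peptide complex (50 nM each). Proximity signal was measured by AlphaScreen after 20 min with beads.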
# * hit, by the source's call; ? = inconclusive; / = no result given; [ ] = dose if it differs, or a comment. An excerpt weighted towards active compounds, which were near 6.9% of everything screened. Calls follow the shape of the dose curve; as a rule, active = well fitted curve in the direction sought with a large enough effect; inconclusive = small, poorly fitted or top-dose-only effect, or another doubt; inactive = no such curve, though single readings can be large; an effect the other way counts as inactive or inconclusive. Potency is read from the fitted curve at half-maximal effect.
SMILES,HP1b binding inh,PLK1 PBD block,L3MBTL1 block,VDR inhibitor,JMJD2A Tudor inh,BAZ2B inh
Oc1c(Br)cc(/C=N/n2c(-c3ccccc3)n[nH]c2=S)c(O)c1Br,-16%,6.7µM*,2%,?,4µM*,-27%
CC(C)[C@H](NC(=O)OC(C)(C)C)c1cc(C(=O)N[C@@H](C)c2ccccc2)c(N)s1,/,-23%,/,/,/,/
O=[N+]([O-])c1ccc(C=CC=Cc2ccccc2)cc1,/,4%,/,/,/,/
CCCCn1nnnc1C(c1cc2ccccc2o1)N1CCN(CCN(C)C)CC1 (stereo not drawn),/,3%,/,/,/,/
CC(C)NC(=O)C(c1ccc(F)cc1)N(Cc1ccco1)C(=O)CCC(=O)Nc1ccccn1 (stereo not drawn),-5%,-4%,/,18%,-13%,1%
O=C(N/N=C/c1cccn1-c1cccc(C(=O)O)c1)Nc1ccccc1,-24%,?,?,-2%,?,79µM*
CCN(CCCn1c(=S)[nH]c2ncccc2c1=O)c1ccccc1,9%,-7%,-6%,1%,-25%,-31%
Cc1cccc(NC(=O)C2CCN(S(=O)(=O)c3ccc(F)cc3)CC2)c1C,0%,/,/,23%,-7%,-1%
C=CCSc1nc2c(c(=O)[nH]c(=O)n2C)n1C(C)C,-36%,27µM*,-2%[11.4 µM],-30%,-14%,-5%
Cc1ccc(C(=O)Nc2cc(S(=O)(=O)N3CCOCC3)ccc2N2CCCC2)cc1,52%,1%,2%,0%,4%,1%
Cc1ccc(CN(Cc2ccco2)C(=O)c2ccco2)cc1,-17%,-16%,/,0%,-26%,-36%
O=C(CC1C(=O)NCCN1Cc1cccc(F)c1)NCCCN1CCCC1=O (stereo not drawn),22%,-11%,/,-6%,-16%,-9%
Oc1ccc(/C=N/NC(=S)Nc2cccnc2)cc1O,?,-28%,11µM*,6%,-32%,?
CC(=O)c1cccc(NS(=O)(=O)c2ccc3[nH]c4c(c3c2)CCCCC4)c1,-21%,/,/,21%,?,-37%[57.1 µM]
Cc1c(NC(=O)C(=O)/C=C(\O)c2ccc(Br)cc2)c(=O)n(-c2ccccc2)n1C,-17%,-1%,-9%,2%,25µM*,?
NC(=O)c1ccc(NC(=O)c2cncn2-c2ccccc2)cc1,-4%,24µM*,/,79µM*,?,3%
O=S(=O)(NCc1ccccc1Cl)c1cccs1,6%,-18%,/,-6%,-6%,0%
Cc1[nH][nH]c(=O)c1C(c1c(C)[nH][nH]c1=O)c1cn(Cc2ccc(Cl)c(Cl)c2)c2ccccc12,?,?,?,?,50µM*,28µM*
C=CCNCCCCOc1c(Cl)cc(C)cc1Br,34%,2%,-2%,13%,8%,?
Cc1cc(C(=O)c2ccc(Cl)cc2)c(NC(=O)CCl)s1,-4%,-16%,-12%,-15%,-5%,2%
Cc1ccccc1CS(=O)(=O)Cc1ccc(C(=O)NCCc2ccccc2)o1,4%,30µM*,/,-17%,-29%,-14%
S=c1nc[nH]c2c1ncn2C1CCCO1 (stereo not drawn),-17%[57 µM],27µM*,-12%,?,2µM*,?
CCCCC1(CO)C(=O)N(c2ccccc2)N(c2ccccc2)C1=O,11%,-16%,/,-18%,-23%,-8%
O=C(CSc1nnc(Nc2ccccc2)s1)NN1C(=O)NC2(CCCCC2)C1=O,35%,4%,6%,6%,-7%,3%
Cc1cc(N2O[C@]34C=C[C@]25C[C@@H](O)CC[C@]5(C)C3CC[C@]2(C)[C@@H]([C@H](C)/C=C/[C@H](C)C(C)C)CC[C@H]24)no1 (stereo partly drawn),6%,24µM*,0%,?,?,/
SMILES,HP1b binding inh,PLK1 PBD block,L3MBTL1 block,VDR inhibitor,JMJD2A Tudor inh,BAZ2B inh
Cc1ccc(NC(=O)CN2C(=O)S/C(=C\c3ccc(C(=O)O)cc3)C2=O)cc1,28%,-16%,2%,-13%,?,56µM*
COc1ccccc1C1C=C(c2ccc(Cl)cc2)Nc2nc(NS(C)(=O)=O)nn21 (stereo not drawn),/,/,4%,/,/,3%
CCN1CCN(C(=S)NC(=O)c2cccs2)CC1,-17%,-2%,/,2%,8.9µM*,?
CCN(CCCNC(=O)CN1N=C(c2ccccc2)CCC1=O)c1cccc(C)c1,?,/,/,5%,?,?
CCCCN1CCC[C@H]1CNC(=O)c1cc(C#N)c2ccccc2c1OC,/,/,/,5%,/,/
Cc1ccc(C)c(NC(=O)CSc2sc3c(O)cc(=O)[nH]c3c2C#N)c1,10%,-16%,/,13%,-23%,50µM*
COC(=O)/C=C1/S/C(=N/NC(=O)c2ccc(OC)cc2)NC1=O,28%,-13%,/,-2%,-26%,-8%[57.1 µM]
CN1CCN(c2ccc([N+](=O)[O-])c(-n3nc(-c4ccccc4)c4ccccc4c3=O)c2)CC1,-47%,0%,-11%,9%,40µM*,35µM*
COc1cc([N+](=O)[O-])ccc1-c1ccc(/C=N\n2cnnc2)o1,1%,-23%,-1%,-10%,?,-39%
O=C1C=C(Nc2ccccc2O)c2ccccc2C1=O,-38%,-12%,-24%,8%,?,45µM*
COc1cc(CNc2ccc(S(N)(=O)=O)cc2)ccc1OCc1ccccc1F,17%,1%,/,9%,-34%,/
COc1ccc(C2Nc3ccccc3C(=O)N2Cc2ccco2)cc1COc1ccc(F)cc1 (stereo not drawn),35%,-19%,-13%,-5%,-25%[57.1 µM],-20%
Oc1ccc(Cl)cc1N=Nc1ccccc1,-27%,0%,?,10%,35µM*,32µM*
Cc1cc(C)c(NC(=O)CNC(=O)Cc2ccc(S(=O)(=O)N3CCOCC3)s2)c(C)c1,32%,3%,-4%,3%,-3%,-4%
COC(=O)C(NC(=O)c1ccccc1)=C(C)C,-6%,3.4µM*,/,-9%,-29%[11.4 µM],3%
COc1cccc(CNC(=O)Cc2ccc(NC(=O)C3=C(C)OCCS3)cc2)c1,17%,?,/,-4%,?,50µM*
Cc1ccccc1CCNC(=O)C1CCCN(c2cnccn2)C1 (stereo not drawn),20%,-5%,/,1%,-25%,-14%
N#Cc1cc([N+](=O)[O-])c(-n2nnc3ccccc32)c([N+](=O)[O-])c1,2%,11µM*,14%,?,-30%,-11%
CC(=O)N1CCN(C2=NC(=O)/C(=C/c3ccc(OS(=O)(=O)c4ccccc4)cc3)S2)CC1,-5%,-20%,/,50µM*,?,-30%
CCC(C)[C@H](NC(=O)NCc1ccco1)C(=O)O (stereo partly drawn),30%,-3%,5%,-1%,-20%,2%
Nc1cc(=O)[nH]c(SCC(=O)N2CCCc3ccccc32)n1,17%,-4%,5%,4%,-12%,7%
